These results are taken from PubChem BioAssay AID743398 (Broad Institute, 2014).

Out of some 300,000 compounds screened, about 3,600 (1.2%) were called active. Rule as the data show it: active = activation above about 30% (passing the limit was not always enough); inconclusive = no clear call, values can overlap the other calls. The list comes from a sample in which actives are over-represented; it also holds similar structures and randomly drawn compounds.

This test can be described thus: activation of beta-catenin signaling reporter – cell-based, plate reader, single point, primary screen (AID 743398).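 Also: 0% = neutral control wells and 100% = positive control wells.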 The following applies: Wnt/beta-catenin reporter cell assay, activator, at 9.35 µM, hits give high values.
For `CC[C@H](NC(=O)[C@H](Cc1ccccc1)NC(=O)[C@H]1O[C@@H](n2cnc3c(=O)[nH]c(N)nc32)[C@H](O)[C@@H]1O)c1ccccc1`, the activation is -0.864% (inactive).

Take `COc1ccc(OCc2cc(C(=O)N3CCCC3)no2)c2ccccc12`: the activation is 43% (active).

`O=S(=O)(Nc1ccc2nc(-c3ccco3)[nH]c2c1)c1ccccc1`: the activation is 37.5% (active).

With `O=C1NC[C@H](Cc2ccc(O)cc2)N(C[C@@H]2CCCN2C[C@H](Cc2ccccc2)N2C[C@H](Cc3ccccc3)N(CC3CCCCC3)C(=O)C2=O)C1=O`, the activation is -2.18% (inactive).

Turning to `CC(=NNC(N)=O)c1ccc(Cl)c(-n2cccc2)c1`, the activation was -7.68% (inactive).

For `O=C1Nc2ccccc2C1=NN=Cc1ccco1`, the activation was 0.126% (inactive).

For `O=C(COC(=O)c1ccc(O)cc1O)NC(=O)c1ccccc1`, the activation is -3.61% (inactive).

Regarding `CC1Cc2ccccc2N1CC(=O)Nc1ccc(S(N)(=O)=O)cc1` (stereo not drawn), the activation was 39% (active).

`COc1ccc2nc(-c3ccccn3)ccc2c1`: the activation is 1.79% (inactive).

Turning to `CCN(C(=O)CSc1ncnc2c1cnn2-c1ccccc1)C1CCS(=O)(=O)C1` (stereo not drawn), the activation is 0.526% (inactive).

Consider `COc1ccccc1N1CCN(/N=C/c2ccc(O)cc2O)CC1`, for which the activation was 37.4% (active).

For `Cn1c(-c2ccc(C(F)(F)F)cc2)cc2onc(-c3ccccc3)c2c1=O`, the activation is 23.3% (inactive).

Consider `COc1ccc(C2Nc3ccccc3C(=O)N2Cc2ccccc2)cc1Cn1nnc2ccccc21` (stereo not drawn), for which the activation is -5.17% (inactive).

With `COC(=O)C1=C(C(=O)OC)C2C=C(C(C)C)C1C(=O)C2(C)O` (stereo not drawn), the activation is -3.31% (inactive).

With `Nc1ncnc2c1ncn2C1OC(CO)CC1O` (stereo not drawn), the activation was 0.661% (inactive).

Take `CC(C)CC1C(=O)N(Cc2cn(CC3CCCCC3)nn2)CCS(=O)(=O)N1Cc1ccc(-c2ccc(Cl)cc2)cc1` (stereo not drawn): the activation was -6.32% (inactive).

`O=C(COc1ccc([N+](=O)[O-])cc1)Nc1ccc(N2CCCC2)cc1`: the activation was -2.41% (inactive).

For the compound `CC(C)C1CCN(C(=O)C2CCC(=O)N(C3CCCCCC3)C2)CC1` (stereo not drawn), the activation is 0.269% (inactive).

For the compound `COc1ccc(OC)c(C(O)c2ncc(-c3cccc(C(F)(F)F)c3)[nH]2)c1` (stereo not drawn), the activation was -1.7% (inactive).

In the case of `CCOc1cccc2cc(C(=O)OCC(=O)Nc3c(C)cccc3CC)c(=O)oc12`, the activation was 8.56% (inactive).

Regarding `O=C(Nc1ccc(F)cc1)c1cc2c(s1)CCCC2`, the activation was 53% (active).

As to `O=C(NCCC1=CCCCC1)c1ccc(-n2cncn2)cc1`, the activation is 36.7% (active).

Consider `Brc1ccc(COCCc2cn(Cc3ccccc3)c3ccccc23)cc1`, for which the activation is 11.3% (inactive).

Consider `O=C(Nc1ccccc1N1CCN(C(=O)c2ccccc2)CC1)c1ccc2c(c1)OCO2`, for which the activation was 1.55% (inactive).

Regarding `CCOC(=O)C1=C(CC)Nc2ccccc2N=C1N`, the activation was 38.3% (active).

For the compound `CN1CCCCC(NC(=O)C(C)(C)C)C1=O` (stereo not drawn), the activation is -0.306% (inactive).

For the compound `CCCn1c(CCNc2nc(-c3ccc(OC)cc3)cs2)nc2ccccc21`, the activation is 1.69% (inactive).

In the case of `Cc1ccc(NC(=O)c2c(NC(=O)CCC(=O)O)sc3c2CCCCC3)cc1`, the activation was 29.5% (inactive).

`COCCNC(=O)c1ccc2nc(Cc3ccc(OC)c(OC)c3)oc2c1`: the activation is 1.55% (inactive).

For `Cc1ccc(NC(=O)c2sccc2C)cc1[N+](=O)[O-]`, the activation is 44.6% (active).

For the compound `CN(Cc1ccccc1)C(=O)c1cccc(C(=O)N(C)Cc2ccccc2)c1`, the activation was 1.74% (inactive).

Regarding `Cc1ccccc1N(C(=O)CNC(=O)c1cccs1)C(C(=O)NC1CCCC1)c1ccncc1` (stereo not drawn), the activation is -0.349% (inactive).

Regarding `COC(=O)c1ccc2nc(-c3ccc(OC)c(OC)c3)c(Cc3ccccc3)n2c1`, the activation was -2.38% (inactive).

As to `Cc1ccc2c(N)c(C(=O)c3ccccc3)sc2n1`, the activation is 22.1% (inactive).

In the case of `COCCNC(=O)C(c1ccc(C)o1)N(Cc1ccccc1)C(=O)Cn1nnc2ccccc21` (stereo not drawn), the activation is 40.8% (active).

For `COC(=O)c1ccc2nc(-c3ccc(Cl)cc3)c(Cc3cccc(F)c3)n2c1`, the activation is 11.3% (inactive).

On to `Cc1cccc(N2C(=O)c3ccc(C(=O)Nc4cccc(C(=O)O)c4)cc3C2=O)c1`, for which the activation was 3.97% (inactive).

As for `CSCCC(NC(=O)COc1ccccc1)C(=O)N1CCN(c2cccc(C(F)(F)F)c2)CC1` (stereo not drawn), the activation was -3.61% (inactive).

As for `Cc1ccc(S(=O)(=O)N2C[C@]3(O)C[C@@H]4C(=O)N(c5ccccc5)C(=O)[C@@H]4C[C@]3(OC(=O)NC3CC3)C2)cc1`, the activation is -1.31% (inactive).

As to `Cc1cccc(OCC(=O)NCCCNC(=O)c2ccccn2)c1`, the activation is -0.523% (inactive).

Turning to `CCCCOCCCNC(=O)C[C@@H]1C[C@@]2(C(=O)OCC)CCCC=C2N(CCC2=CCCCC2)C1=O`, the activation was -4.42% (inactive).

For the compound `CC(C)(C)C(c1nc2ccccc2[nH]1)n1c(Cc2csc3ccccc23)nc2ccccc21` (stereo not drawn), the activation is 15.7% (inactive).

For `Cc1ccc(-n2ncc3c(Nc4cccc(C(=O)O)c4)ncnc32)cc1`, the activation was 42.2% (active).

`Cc1cc(O)c(NC(=O)c2ccc(C)c([N+](=O)[O-])c2)cc1C`: the activation is 4.77% (inactive).

For `CC(C)CNc1cccc2c1S(=O)(=O)N[C@H](C)CO2`, the activation was -4.07% (inactive).

For the compound `O=C(Nc1ccc(Cl)cn1)c1ccccc1-c1ccccc1`, the activation is -0.296% (inactive).

In the case of `COc1cccc(C(O)c2ncc(-c3ccc4ccccc4c3)[nH]2)c1` (stereo not drawn), the activation is 0.0285% (inactive).

For the compound `O=C(NC1CCCC1)c1cc(-c2ccccc2)on1`, the activation is 46.9% (active).

In the case of `COc1ccc2oc(N)nc2c1`, the activation is 2.19% (inactive).

Turning to `CCCCCc1c(Cc2ccccc2)ncn1CCc1ccccc1OC`, the activation was -9.51% (inactive).

As for `Cn1c(=NC(=O)c2ccco2)sc2cccc(F)c21`, the activation is 61.6% (active).

For the compound `COc1cccc(/C=C2\SC(=S)N(CCCC(=O)N3CCOCC3)C2=O)c1`, the activation was 3.86% (inactive).

`O=C1c2ccccc2NC(c2ccccn2)N1NS(=O)(=O)c1ccccc1` (stereo not drawn): the activation was 31% (active).

On to `CCCOc1ccc(F)cc1-c1cc(C(=O)Nc2ccc(F)cc2)[nH]n1`, for which the activation was -2.71% (inactive).

Consider `O=[N+]([O-])c1ccc(C(S(=O)(=O)Cc2ccccc2)S(=O)(=O)Cc2ccccc2)cc1`, for which the activation was -5.67% (inactive).

For the compound `O=C(NCC(=O)N1CCCCCCC1)c1ccccc1Cl`, the activation is 12.1% (inactive).

For `C=CCOc1ccc(/C=C2/C(=O)ON=C2C)cc1OCC`, the activation was -0.78% (inactive).

For `COC(=O)[C@]12C[C@H](CC(=O)NCc3ccccc3)C(=O)N(CCC3=CCCCC3)C1=C[C@H](C(C)(C)C)O[C@@H]2C`, the activation was -7.29% (inactive).

Consider `CCc1ccccc1NC(=O)CSc1nnc([C@@H](NC(=O)OC(C)(C)C)C(C)CC)o1` (stereo partly drawn), for which the activation is 31.4% (active).

Regarding `CO[C@@H]1CN(C)C(=O)c2cc(NC(=O)Nc3cc(F)ccc3F)ccc2OC[C@H](C)N(C(=O)c2ccccn2)C[C@@H]1C`, the activation is -7.29% (inactive).

Regarding `COC(=O)c1ccc(NC(=O)c2ccco2)cc1`, the activation is 58% (active).

With `O=C(NCC(=O)N(Cc1cccs1)C(C(=O)NC1CCCCC1)c1ccco1)c1cccs1` (stereo not drawn), the activation was 67.7% (active).

On to `Cc1cc(C)n2c(NCc3ccccc3)c(CC(C)C)nc2n1`, for which the activation is -0.325% (inactive).

Regarding `C#CCN([C@@H](C)C(=O)OCC)S(=O)(=O)c1ccc(Br)cc1F`, the activation was -2.08% (inactive).

For the compound `Cc1cc(Br)cn2c(Cc3ccccc3C(F)(F)F)c(-c3ccc(C#N)cc3)nc12`, the activation was -2.44% (inactive).

Regarding `CCOC(=O)[C@]12CCCC=C1N(CCC1=CCCCC1)C(=O)[C@H](CC(=O)N1CCN(C(=O)c3ccco3)CC1)C2`, the activation was -1.88% (inactive).

Turning to `O=C(c1ccc(N2CCOCC2)c([N+](=O)[O-])c1)N1CCN(c2ccccc2F)CC1`, the activation is -6.11% (inactive).

For the compound `COc1ccc(C2=CN(Cc3ccccc3)C(c3ccc(OC)cc3)CC2=O)cc1` (stereo not drawn), the activation was -3.3% (inactive).

On to `Cc1cc(/C=C2/SC(=O)N(CC(=O)N3CCCC3)C2=O)c(C)n1C`, for which the activation is -1.52% (inactive).

As to `CNS(=O)(=O)c1ccc(NC(=O)Nc2ccc3c(c2)OCO3)cc1`, the activation was 26.8% (inactive).

For `COc1cccc(C(O)c2nc3ccccc3n2C)c1` (stereo not drawn), the activation was 47.8% (active).

`O=C(Cc1ccc([N+](=O)[O-])cc1)NCCS(=O)(=O)N1CCN(c2ccccc2)CC1`: the activation is -2.6% (inactive).

Turning to `Cc1cccc(NC(=O)Nc2ccc3c(c2)OCO3)n1`, the activation is 44.4% (active).

With `COc1ccc(N2C(=O)c3ccccc3NC2c2ccc(OC)c(CN3CCOCC3)c2)cc1` (stereo not drawn), the activation was 7.45% (inactive).

Turning to `Cc1cc(OC(=O)NCCc2ccc(F)cc2)ccc1F`, the activation is 2.45% (inactive).

In the case of `Cc1cccc(C)c1NC(=O)CNC(=O)c1ccc2c(c1)OCCO2`, the activation was 13.2% (inactive).

With `NS(=O)(=O)c1cccc(NC(=O)CN2CCCc3ccccc32)c1`, the activation is -1.12% (inactive).

Consider `CCc1nc2c(OCc3ccc(C(F)(F)F)cc3)cccn2c1N(C)C(=O)CC(C)C`, for which the activation is -1.72% (inactive).

Turning to `CN(c1ccccc1)S(=O)(=O)c1ccc(Cl)c(C(=O)NCCc2c[nH]c3ccccc23)c1`, the activation is -0.321% (inactive).

Take `COC(=O)c1sccc1NC(=S)Nc1ccc(C)cc1`: the activation was 12.9% (inactive).

As for `Cc1ccc2nc(-c3ccco3)c(Cc3cccc(Cl)c3)n2c1`, the activation is -1.15% (inactive).

On to `CC1(C)OC(=O)C2=C(C[C@@H](C3CCCC3)O[C@@H]2c2ccc(Cl)cc2)O1`, for which the activation was -1.11% (inactive).

With `CC1(C(=O)Nc2cccc3c2CCCC3)CCN1C(=O)C1(c2ccccc2)CC1` (stereo not drawn), the activation is -1.58% (inactive).

As to `CC(C)NC(=O)N1Cc2cc(C(=O)NCC(F)(F)F)nc(-c3cccc(-c4cc5ccccc5o4)c3)c2[C@@H]1CCO`, the activation is -2.74% (inactive).

Take `CCOc1ccc2[nH]c(=S)sc2c1`: the activation was 6.79% (inactive).

As for `CCNc1nc(NCC)nc(N/N=C/c2ccc(O)c(OC)c2)n1`, the activation is -3.98% (inactive).

As to `CC(Sc1ccc(S(=O)(=O)N2CCN(C)CC2)cn1)C(=O)NC1CCCC(C)C1C` (stereo not drawn), the activation is -1.63% (inactive).

In the case of `CS(=O)(=O)c1ccc(Cl)c(NC(=O)Nc2ccccc2)c1`, the activation is 1.45% (inactive).
